TIM10 inh = inhibits growth of TIM10 yeast strain; S. cerevisiae TIM10 strain growth, BacTiter-Glo luminescence, 24 h; inhibition, % at 10 µM; actives 1.4% (n = 330,000); AID 463195;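 active = inhibition of 40% or more at the single tested concentration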;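 also: wild-type TIM10 isogenic control strain grown at permissive 25 °C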
PfHsp90 yeast 2 = inhibits growth of yeast expressing Plasmodium falciparum Hsp90. AID 504621. S. cerevisiae expressing PfHsp90, BacTiter-Glo ATP, 48 h; yeast lacking PDR1 and PDR3 efflux regulators. actives 0.32% (n = 310,000). inhibition, % at 9.4 µM;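 active = every replicate shows inhibition above about 80%, whatever the replicate mean, limit read from the data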;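 also: 0% = DMSO neutral controls and 100% = 20 µM radicicol positive controls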
tim10-1 inh = growth inhibitors of tim10-1 mutant yeast; S. cerevisiae tim10-1 ts strain growth, BacTiter-Glo, 24 h; inhibition, % at 20 µM; actives 2.2% (n = 330,000);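 active = inhibition of at least 40%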;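 also: mutant grown at 25 °C; 0% = DMSO wells with yeast and 100% = wells holding no yeast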
Beta2AR agonist = human beta-2 adrenergic receptor agonism by FAP. AID 504454. response, % (test concentration not listed). actives 0.43% (n = 340,000). Am2.2-beta2AR cells, FAP receptor internalization, flow cytometry. P07550;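 active = response above a set limit, near 3 SD of response in nonfluorescent compounds, cut at about 42% in these data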
Target sequence (P07550 whole entry, looked up): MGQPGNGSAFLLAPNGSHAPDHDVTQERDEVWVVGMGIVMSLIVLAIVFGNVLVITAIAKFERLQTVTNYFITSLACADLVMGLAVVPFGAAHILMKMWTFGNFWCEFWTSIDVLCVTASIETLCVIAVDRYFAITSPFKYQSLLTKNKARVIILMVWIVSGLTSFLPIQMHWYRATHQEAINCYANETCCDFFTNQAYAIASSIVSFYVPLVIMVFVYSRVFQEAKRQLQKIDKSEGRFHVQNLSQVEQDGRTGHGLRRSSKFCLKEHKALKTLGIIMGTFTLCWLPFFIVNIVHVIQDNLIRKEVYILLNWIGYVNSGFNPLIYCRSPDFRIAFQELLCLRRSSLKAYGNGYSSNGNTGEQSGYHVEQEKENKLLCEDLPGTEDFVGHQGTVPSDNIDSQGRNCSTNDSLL
tim23-1 inh = tim23-1 yeast growth inhibition; S. cerevisiae tim23-1 growth, BacTiter-Glo luminescence, 24 h; inhibition, % at 20 µM; actives 1.3% (n = 330,000); AID 463212;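 active = growth inhibition of the mutant yeast at or above 50%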;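 also: temperature-sensitive mutant grown at 25 °C; plate controls were DMSO-treated mutant yeast for no effect and medium wells lacking yeast for full effect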
tim23-1 confirm = confirmation of tim23-1 mutant yeast growth inhibitors | shares compounds with tim23-1 inh | S. cerevisiae tim23-1 growth, BacTiter-Glo luminescence, 24 h | inhibition, % at 20 µM | actives 83% (n = 4,400) | AID 463218;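 active = inhibition above about 39% in either of two replicate wells at 20 µM, limit read from the data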;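 also: temperature-sensitive tim23-1 mutant grown at 25 °C; 0% = DMSO wells with yeast and 100% = medium wells without yeast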
* marks the source's active call; other numbers are inactive results; . = no result shown. In the library only some 3.8% were active in any assay of this set; here they are far more common.

SMILES	TIM10 inh	PfHsp90 yeast 2	tim10-1 inh	Beta2AR agonist	tim23-1 inh	tim23-1 confirm
COc1ccc(NC(=O)Nc2ccc3c(c2)OCO3)c(C)c1	5	3	-8	-5	-4	.
O=C(Nc1ccccc1)ON=C1CCCC1	40	-21	34	-7	39	.
Cc1cc(C)c2c(c1)OC(=O)CC2c1ccccc1C (centres undefined)	-1	-30	26	-1	54*	29
CC1CCCCC1NC(=S)NC(=O)c1cccs1 (centres undefined)	39	-15	25	-3	52*	54*
Fc1ccc(CSc2nc3ccccc3[nH]2)c2ccccc12	39	-44	32	-4	56*	55*
COc1ccc(-c2cn3c(C)c(C(=O)N4CCCc5ccccc54)sc3n2)cc1	0	-17	20	14	53*	59*
Nc1ccc(S(=O)(=O)c2ccc(NC(=O)c3cccnc3)cc2)cc1	.	9	.	-3	.	.
CC1(C)C2CC[C@]3(C)C(CC=C4[C@@H]5C[C@@](C)(CO)[C@@H](O)C[C@]56C[C@@H](OC6=O)[C@]43C)[C@@]2(C)CC[C@@H]1O (some centres undefined)	-14	7	-15	-1	0	.
Cc1nn2c(-c3ccccc3)nnc2c2ccccc12	32	.	27	0	35	.
COc1cccc(CN2CCN(S(=O)(=O)c3ccc(Br)cc3)CC2)c1	4	.	17	3	21	.
CC(C)Cn1c(/C=C/c2ccccc2)nc2ccccc21	39	-10	39	-15	56*	46*
COc1ccccc1/C=C/C(=O)OCC(=O)c1c(N)n(C)c(=O)n(C)c1=O	-8	11	8	14	95*	0
CCN1C(=O)[C@H]2[C@H]3CN=C(SC)N3[C@@](C)(C(=O)OC)[C@H]2C1=O	.	-6	.	1	.	.
CCc1ccc2c(Cl)c(C(=O)N/N=C/c3c[nH]c4ccccc34)sc2c1	20	4	9	-1	52*	39*
O=C(O/N=C(\c1ccccc1)c1ccncc1)c1ccccc1Cl	26	10	11	-7	52*	53*
O=C(COC(=O)c1n[nH]c2ccccc12)c1cccc(Br)c1	13	-3	30	2	50*	40*
CCCN1C(=O)C(Cc2nc3ccccc3c(=O)n2-c2ccccc2)c2ccccc21 (centres undefined)	13	7	15	-2	51*	49*
Oc1ccc(N=Nc2ccccc2)cc1	25	-32	39	-2	55*	47*
CCC(=O)N(C)/C=C1\Sc2ccccc2C1=O	-15	23	-25	13	53*	5
Cc1ccc(NC(=O)CSc2nnc(Cc3csc(C)n3)o2)c(C)c1	1	15	15	-10	-8	.
O=C(O)COc1ccccc1C(Nc1cccnc1)c1cc(Cl)c2cccnc2c1O (centres undefined)	22	5	-1	4	10	.
Cc1ccc(C(=O)c2nocc2C(=O)c2cccs2)cc1	27	18	13	5	46	.
COc1ccccc1C(=O)N/C(=C\c1cn(S(=O)(=O)N(C)C)c2ccccc12)C(=O)N1CCOCC1	3	-4	-1	2	-11	.
CC(C)Cc1nc2sc3c(c2c(=O)n1N)CC(C(C)C)OC3 (centres undefined)	-26	11	-13	-3	5	.
CC(=O)NC(c1ccc(Cl)cc1Cl)c1ccc2cccnc2c1O (centres undefined)	-37	106*	-1	11	58*	57*
SMILES	TIM10 inh	PfHsp90 yeast 2	tim10-1 inh	Beta2AR agonist	tim23-1 inh	tim23-1 confirm
O=C1C=C(c2ccc3[nH]ccc3c2)C[C@@H](c2ccc(Cl)cc2)C1	27	-67	34	10	52*	46*
OCC(CO)(CO)N=Cc1cc(Br)ccc1O	14	-57	30	13	59*	56*
COc1ccc(-c2ccnc3c(Br)c(C)nn23)cc1	13	-7	32	-2	50*	53*
Clc1ccc(-c2csc3ncnc(Cl)c23)cc1	-13	-16	9	4	60*	42*
NCCCCc1ccc2ccc3cccc4ccc1c2c34	7	12	32	5	50*	9
Cc1cccc(NC(=S)NC(=O)c2ccco2)c1C	25	1	31	4	56*	17
O=C1C=C(c2cccc(Cl)c2O)C[C@@H](c2ccc3c(c2)OCO3)C1	29	-139	34	8	67*	54*
COc1ccc(O)c(CNn2c(-c3ccc(Br)cc3)nc3ccccc3c2=O)c1	28	-4	35	5	31	.
O=C(O)c1cc([N+](=O)[O-])ccc1NCCCc1ccccc1	-6	-13	1	-3	24	.
S=C(NCc1ccco1)Nc1ccc(Cl)cc1	-5	-8	5	17	14	.
OC[C@@H]1[C@@H](c2ccc(F)cc2)C(c2cccc(Cl)c2)=NN1c1ccccc1	16	-24	21	-4	53*	39
C[C@@H]1CC=C[C@H]2[C@H]1C(=O)N(Cc1ccccc1)[C@H]2c1ccc(Br)cc1F	11	-15	34	12	14	.
OC[C@@H]1[C@@H](c2ccc(Cl)cc2)C(c2ccccc2)=NN1c1ccccc1	6	-52	17	5	53*	34
Cc1ccc(/C=C/C(=O)O)cc1S(=O)(=O)N1CCc2ccccc21	-13	-9	6	8	14	.
COc1ccc(C2/C(=C(/O)c3ccc(Br)cc3)C(=O)C(=O)N2C)cc1 (centres undefined)	-15	2	-4	-4	-10	.
Cc1cccc(OCCN2C(=O)C(=O)c3cc(C)ccc32)c1	12	-8	11	16	51*	49*
CCCCc1nnc(NC(=O)C2CC(=O)N(Cc3ccccc3)C2)s1 (centres undefined)	8	-2	10	-7	9	.
Fc1ccc(Oc2nc(-c3ccccn3)nc3ccccc23)cc1	15	.	37	-21	50*	51*
CCCCNc1c(-c2ccc(OC)c(SC(C)CC)c2)nc2cc(C)ccn12 (centres undefined)	20	-12	29	25	55*	51*
O=C(Nc1ccc(N2CCN(C(=O)c3ccco3)CC2)c(Cl)c1)c1cccs1	20	16	28	18	58*	53*
O=C(NC1CCCCC1)C(c1cccnc1)N(C(=O)CCl)c1ccc(F)cc1 (centres undefined)	.	-35	.	10	.	.
O=C(COC(=O)CC1CCCC1)Nc1ccc(Cl)cc1	26	.	36	-3	62*	55*
Cn1c(-c2sc3ccccc3c2Cl)n[nH]c1=S	29	-23	27	2	52*	44*
COCCn1c(SCc2nc3ccccc3c(=O)[nH]2)nc2ccccc2c1=O	19	-11	16	-2	4	.
CCCN(Cc1cc2ccc(C)cc2[nH]c1=O)S(=O)(=O)c1ccccc1	-5	-1	12	-5	27	.

High-throughput results from PubChem.
